Laboratory results taken from PubChem BioAssay.

biological target: Voltage-gated potassium channel subunit beta-2 (Rattus norvegicus) (UniProt P62483); assay: enhancers of rat Kvbeta2 NADPH turnover – biochemical, NADPH fluorescence, primary screen (AID 623); conditions: Recombinant KvBeta, NADPH fluorescence decrease slope, 10 min; at 10 µM; active compounds read low;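 note: fluorescence intensity change per second fitted from 20 to 320 s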
Sequence (P62483 whole entry, looked up): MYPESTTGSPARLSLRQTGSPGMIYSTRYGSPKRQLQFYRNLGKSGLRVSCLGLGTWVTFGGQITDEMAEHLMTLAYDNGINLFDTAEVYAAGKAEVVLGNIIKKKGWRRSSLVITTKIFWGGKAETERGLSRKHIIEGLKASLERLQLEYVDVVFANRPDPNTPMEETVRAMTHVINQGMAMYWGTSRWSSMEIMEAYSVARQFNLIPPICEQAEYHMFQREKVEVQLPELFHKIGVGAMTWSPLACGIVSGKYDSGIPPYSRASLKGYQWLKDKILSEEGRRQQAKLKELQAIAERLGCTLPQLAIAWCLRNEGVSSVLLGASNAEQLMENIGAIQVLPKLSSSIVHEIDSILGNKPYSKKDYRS

NADPH fluorescence slope, inactive:
N#CC1=C(N)OC2=C(C(=O)CCC2)C1CCc1ccccc1 (centres undefined) -1.3e-05
CC(=N\O)/C(CN(C)C)=N/O -6.9e-05
CCOC(=O)C1/C(=N\O)CC(C)(O)C(C(=O)OCC)C1c1ccc(N(C)C)cc1 (centres undefined) -4.6e-05
CCOc1cc(C2Nc3ccccc3C(=O)N2c2ccccc2OC)ccc1O (centres undefined) -3.8e-05
CCOC(=O)C1=C(N)c2ccccc2CC1C(C)C (centres undefined) -2.5e-05
CCOc1ccc2nc(SCC(=O)Nc3ncccn3)[nH]c2c1 -4.6e-05
O=C(CCN1C(=O)c2ccccc2C1=O)OCN1C(=O)c2ccccc2C1=O 4.5e-07
CCOC(=O)Cc1nnc(Nc2cccc(O)c2)c2ccccc12 -9.4e-05
Cc1cc(/C=N\O)c(C)n1-c1ccncc1 -0.000127
Cc1ccc(NC(=O)CSC2=C(C#N)C(c3ccc4c(c3)OCO4)CC(=O)N2)cc1C (centres undefined) -2.7e-05
CC1(C2(O)CC(c3ccccc3)ON2)CCCCC1 (centres undefined) -7.6e-05
COc1ccc(Cn2c(N)c(C#N)c3nc4ccccc4nc32)cc1OC -1.3e-05
Cc1nnc(SCC(=O)N2CCC(C(N)=O)CC2)s1 -3.7e-05
C=CCn1c(SCC(=O)c2ccccc2)nnc1-c1ccc2c(c1)OCO2 -3.6e-05
CC(C)(C)c1ccc(O)c(N)c1 -7e-05
CC(=O)Nc1ccc(-c2cc3ccccc3o2)cc1 -0.00011
COC(=O)c1ccccc1NC(=O)CSc1nnc(-c2ccncc2)o1 -4.2e-05
Cc1c(C=NCCOCc2ccccc2)cnn1C -3e-05
CCS(=O)(=O)CCn1c([N+](=O)[O-])cnc1C -8.1e-05
Cc1ccc(-n2c(N)c(C(N)=O)sc2=S)cc1 -2.9e-05
CCN(CC)CCOC(=O)C1(c2ccc(OC)c(OC)c2)CCCC1 -1.5e-05
CCN(CC)C(=O)c1sc2nc(-c3cccs3)cc(-c3cccs3)c2c1N 0
COc1ccc(/C(O)=C2/C(=O)C(=O)N(CCN(C)C)C2c2ccccn2)cc1OC (centres undefined) -8.1e-05
CC1(C(=O)CSc2nc3ccccc3s2)CCC(=O)O1 (centres undefined) -0.000167
O=C(O)CC1Sc2nc3ccccc3n2C1=O (centres undefined) -1.3e-05
CC(=O)Nc1ccc(Oc2ccc3nc(C)[nH]c3c2)cc1 -3.4e-05
CC(C)c1nc(NCC2CCCO2)c(C#N)c2c1COC(C)(C)C2 (centres undefined) -9.6e-05
N#Cc1nc(COc2ccc(Br)cc2)oc1N1CCCC1 -7e-05
CCCC1Cc2c(sc3ncnc(N)c23)CO1 (centres undefined) -4.2e-05
Cc1nc(Sc2cccn2C)c(C(F)(F)F)c(=O)[nH]1 -2.3e-05
COC(=O)c1cc(Br)c(=O)n(-c2nccs2)c1 -5.6e-05
Cc1ccc(SCc2[nH]nc3c2C(c2ccc(C)o2)C(C#N)=C(N)O3)cc1 (centres undefined) -5.6e-05
COc1cccc(C2C(C(=O)c3cc4ccccc4o3)=C(O)C(=O)N2CCN(C)C)c1OC (centres undefined) -4.6e-05
Cc1cc(C)n(CC2CC(=O)N(c3ccc(Cl)c(Cl)c3)C2=O)n1 (centres undefined) -5.7e-05
CN1CCN(c2nc3c(c(=O)n(C)c(=O)n3C)n2Cc2cccc3ccccc23)CC1 -6.9e-05
CC(C)C(=O)N1CCN(c2nc(-c3ccccc3)c3c(c2C#N)CCCC3)CC1 -9.2e-05
CCSc1nc(O)c(C2OC(=O)c3c2ccc(OC)c3OC)c(=O)n1-c1ccccc1 (centres undefined) -4.4e-05
COc1cccc(NC(=O)CC2SC(=Nc3ccccc3)NC2=O)c1 (centres undefined) -1.5e-05
Cc1nnc(NCc2n[nH]c(=O)c3ccccc23)c2ccccc12 -0.000115
